# Assay results as given in the supplement of paper PMC7411640.
# Counter-ions that a name gives are not always drawn.
# Tested on: MDA-MB-468
# Test: phospho-S6 immunofluorescence (DAPI-normalised), per-plate z-score; higher = higher phospho-S6 signal (less pathway suppression)
# Settings: co-treatment: vehicle; 24 h
# Protocol: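 GPCR-targeted compound library (MedChemExpress HY-L006) tested on MDA-MB-468 PTEN-null TNBC cells in 384-well plates at 0.1, 1 or 10 uM, combined with vehicle, GDC0941 450 nM or lapatinib 1 uM, for 24 h. Phospho-S6 (S240/244) immunofluorescence normalised to DAPI and expressed as a per-plate z-score; values are the mean of biological triplicates.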
row,Structure (SMILES),phospho-S6 immunofluorescence (z-score)
1,CCOc1cc(N)c(Cl)cc1C(=O)NCC1CN(Cc2ccc(F)cc2)CCO1 (centres undefined) [Mosapride (citrate)] (compound 10 µM),0.79
2,O=C(c1ccc(F)cc1)C1CCN(CCn2c(=O)[nH]c3ccccc3c2=O)CC1 [Ketanserin (tartrate)] (compound 10 µM),0.68
3,CCCN[C@H]1CCc2nc(N)sc2C1 [Pramipexole (dihydrochloride)] (compound 10 µM),0.17
4,O=C(O)CC1CCC2(CC1)CCN(c1cc(OC(F)(F)F)ccc1Cl)CC2 (compound 10 µM),0.22
5,C[C@H](NC(=O)C(C)(C)Oc1ccc(C(F)(F)F)cn1)[C@@H](Cc1ccc(Cl)cc1)c1cccc(C#N)c1 [Taranabant] (compound 10 µM),-2.4
6,CC(C)(C)NC[C@H](O)COc1nsnc1N1CCOCC1 [(S)-Timolol (Maleate)] (compound 10 µM),-0.06
7,Cc1ccc(Sc2ccccc2N2CCNCC2)c(C)c1 [Vortioxetine (hydrobromide)] (compound 10 µM),-9.37
8,OCCN1CCN(CCCN2c3ccccc3Sc3ccc(Cl)cc32)CC1 [Perphenazine] (compound 10 µM),0.82
9,Cc1cc(C(C)(C)C)c(O)c(C)c1CC1=NCCN1 [Oxymetazoline (hydrochloride)] (compound 10 µM),-0.03
10,c1ccc(NCc2ccc(CNc3ccccn3)cc2)nc1 (compound 10 µM),0.72
11,CCCN(CCc1cccs1)[C@H]1CCc2c(O)cccc2C1 [Rotigotine] (compound 10 µM),-0.73
12,COc1ccc(CNC(=O)c2sc3nc(C)cc(C)c3c2N)cc1 (compound 10 µM),0.34
13,CN1CCN(C2=Nc3ccccc3Oc3ccc(Cl)cc32)CC1 [Loxapine] (compound 10 µM),0.95
14,CC(=O)OCC(=O)[C@@]12OC(C)(C)O[C@@H]1C[C@H]1[C@@H]3C[C@H](F)C4=CC(=O)C=C[C@]4(C)[C@@]3(F)[C@@H](O)C[C@@]12C [Fluocinonide] (compound 10 µM),0.62
